In PubChem BioAssay AID2061166 (Soto Lab, Mitchell Center for Alzheimers Disease and …, 2025):
Active and inactive are the calls of the source.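 Rule for the calls: active = mean tau seeding fluorescence area under 1% of vehicle, meaning inhibition above a set limit; inactive = the rest.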

target: Microtubule-associated protein tau (Homo sapiens) (UniProt P10636); assay: inhibitors of seeded tau aggregation, primary screen, biochemical, seed amplification, ThT fluorescence (AID 2061166); conditions: Recombinant tau seeded by AD brain, ThT fluorescence AUC; at 100 µM; hits give high values
Sequence (P10636 whole entry, looked up): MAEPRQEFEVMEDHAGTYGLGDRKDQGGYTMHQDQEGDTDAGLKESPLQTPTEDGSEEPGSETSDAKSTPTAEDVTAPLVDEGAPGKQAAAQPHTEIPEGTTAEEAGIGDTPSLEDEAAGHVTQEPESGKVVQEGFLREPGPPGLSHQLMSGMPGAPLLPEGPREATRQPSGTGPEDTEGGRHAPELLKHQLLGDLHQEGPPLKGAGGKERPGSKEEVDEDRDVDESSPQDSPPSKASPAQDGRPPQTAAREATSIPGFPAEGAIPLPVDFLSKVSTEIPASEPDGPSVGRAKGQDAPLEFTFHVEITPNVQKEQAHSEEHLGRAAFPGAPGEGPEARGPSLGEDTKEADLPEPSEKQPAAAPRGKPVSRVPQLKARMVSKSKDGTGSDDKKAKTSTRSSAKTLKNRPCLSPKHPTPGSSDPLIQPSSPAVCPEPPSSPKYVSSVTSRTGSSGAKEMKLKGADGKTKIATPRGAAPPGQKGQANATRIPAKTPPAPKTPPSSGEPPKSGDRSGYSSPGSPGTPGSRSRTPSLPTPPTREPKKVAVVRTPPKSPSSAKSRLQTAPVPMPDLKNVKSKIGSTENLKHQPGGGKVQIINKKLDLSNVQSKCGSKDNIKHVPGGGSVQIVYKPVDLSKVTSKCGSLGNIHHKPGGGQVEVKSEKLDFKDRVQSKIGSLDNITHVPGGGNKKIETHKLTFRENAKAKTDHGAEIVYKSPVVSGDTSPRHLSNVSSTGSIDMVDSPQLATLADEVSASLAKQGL

Row | SMILES | inhibition
1 | COc1ccc(C(CN(C)C)C2(O)CCCCC2)cc1 (configuration not stated) | 40.8% (inactive)
2 | COc1ccc2c3c([nH]c2c1)C(C)=NCC3 | 11.8% (inactive)
3 | COc1ccc(C(=O)O)cc1OC | 11.4% (inactive)
4 | Cc1cccc(C(C)c2cnc[nH]2)c1C (configuration not stated) | 17.4% (inactive)
5 | CNC(=O)Oc1cccc2ccccc12 | 63.7% (inactive)
6 | c1cncc(C2=NCCC2)c1 | 32.6% (inactive)
7 | O=c1c2ccccc2[se]n1-c1ccccc1 | 51.6% (inactive)
8 | COc1ccc2c(c1)[nH]c1c(C)nccc12 | 35.5% (inactive)
9 | Cn1cc(C2=C(c3cn(C4CCN(Cc5ccccn5)CC4)c4ccccc34)C(=O)NC2=O)c2ccccc21 | 18.6% (inactive)
10 | O=C(CS(=O)C(c1ccccc1)c1ccccc1)NO (configuration not stated) | 7.82% (inactive)
11 | Cn1c(CCCC(=O)O)nc2cc(N(CCCl)CCCl)ccc21 | 48% (inactive)
12 | O=C1C=C2C=CC3CC2(O1)C1CCCCN31 (configuration not stated) | 17% (inactive)
